# According to PubChem BioAssay (EPA / NIEHS):
# Values joined by “and” are separate entries in the source; they are usually repeats but may differ in a detail not shown here. Identical values can stand only once. Records with an inconclusive call do not appear. Where a structure was tested more than once in an assay, its records may differ in their call. Active and inactive are the calls of the source. How the source made its calls: active means hit-call score of the fitted dose curve at least 0.9, where 1 is the maximum; inconclusive means response in the unintended direction; inactive means score below 0.9.
# Experiment: TOX21_p53_BLA_p5_viability: Viability Assessment in the Tox21 HCT-116 p53 Agonism Beta-lactamase Assay, Phase 5 (AID 2283600)
# Description: TOX21_p53_BLA_p5 is a cell-based, single-readout assay that uses HCT116, a human intestinal cell line, […] in a 1536-well plate.TOX21_p53_BLA_p5_viability is an assay readout measuring cellular ATP content and detected with CellTiter-Glo Luciferase-coupled ATP quantitation.TOX21_p53_BLA_p5_viability used a type of viability reporter where loss-of-signal activity can be used to understand changes in the cell viability. Furthermore, this assay endpoint can be referred to as a secondary readout, because this assay has produced multiple assay endpoints where this one serves a viability function. To generalize the intended target to other relatable targets, this assay endpoint is annotated to the cell cycle intended target family, where the subfamily is cytotoxicity.
# Thawing Method: Place 14 mL of pre-warmed thaw medium into a 15 mL of conical tub. Remove the vial of cells to be thawed from liquid nitrogen and thaw rapidly by placing at 37C in a water bath with gentle agitation for 1-2 minutes. Decontaminate the vial by wiping with 70% ethanol before opening in a biological safety cabinet. Transfer the vial contents drop-wise into 14 mL of thaw medium in a sterile 15-mL conical tub. Centrifuge cells at 900 rpm for 4 minutes and resuspend in thaw medium. Transfer contents to the T75 tissue culture flask containing Thaw Medium and place flask in a humidified 37C/5% CO2 incubator. Switch to growth medium at first passage.Propagation Method: Aspirate medium, rinse once in DPBS, add 0.25% Trypsin/EDTA and swirl to coat the cell evenly. Add an equal volume of Growth Medium to inactivate Trypsin after 2-3 minutes incubation at 37C. Centrifuge cells at 900 rpm for 4 minutes and resuspend in growth medium. Cell should be passage or fed at least twice a week.Assay Protocol: Harvest cells from culture in growth medium and resuspend in assay medium. 2.2 Dispense 4000 cells/5 uL/well into 1536-well black/clear bottom plates using a Multidrop dispenser. After the cells were incubated at 37C for 5 hours, 23 nL of compounds dissolved in DMSO were transferred to the assay plate by a PinTool resulting in a 217-fold dilution. Incubate the plates for 16 hours at 37C, 5% CO2. Add 1 uL of 6X LiveBLAzer FRET B/G (CCF4-AM) Substrate Mixture to each well using a BioRAPTR dispenser and incubate the plates at room temperature for 2 hours. Measure fluorescence intensity at 460 and 530 nm emission and 405 nm excitation by an Envision detector. Data is expressed as the ratio of 460nm/530nm emissions. Add 4 uL of Cell-titer Glo to each well using BioRAPTR and incubate the plates at room temperature for […]. For cell viability readout that measures cytotoxicity, 4 ul/well of CellTiter-Glo reagent was added into the assay plates using a Flying Reagent Dispenser. After 30 min incubation at room temperature, the luminescence intensity in the plates was measured using a ViewLux plate reader.
SMILES,outcome,AC50
CCCCCCCCBr,inactive,
CC(c1ccc(O)cc1)c1ccc(O)cc1,inactive,
C=C(C)C(=O)OCC(CC)CCCC (stereo unspecified),inactive,
O=C(O)c1cc(I)cc(I)c1I,inactive,
c1ccc(-c2cccc(-c3ccccc3)c2)cc1,inactive,
OCC(c1ccc(Cl)cc1)c1ccc(Cl)cc1,,70.4 µM (active)
N#Cc1ccc(Cl)cc1,inactive,
CC(C)(C)c1cc([N+](=O)[O-])cc(C(C)(C)C)c1O,inactive,
CCCCCCCCCCCCCl,inactive,
Cc1cc(-c2cc(C)c(N)c(C)c2)cc(C)c1N,inactive,
C[CH2][Hg][S]c1ccccc1C(=O)O,,46.1 µM (active) and 7.05 µM (active)
COC(=O)Nc1cccc(OC(=O)Nc2cccc(C)c2)c1,inactive,
COc1ccc(N)cc1,inactive,
[F][Sn]([c]1ccccc1)([c]1ccccc1)[c]1ccccc1,,13.2 µM (active)
CCOP(=S)(OCC)SCSc1cc(Cl)ccc1Cl,inactive,
OC(c1ccc(Cl)cc1)(c1ccc(Cl)cc1)c1cccnc1,inactive,
O=[N+]([O-])c1ccccc1O,inactive,
O=S1OC[C@@H]2[C@H](CO1)[C@]1(Cl)C(Cl)=C(Cl)[C@@]2(Cl)C1(Cl)Cl (stereo partly specified),inactive,
CCN(N=O)C(N)=O,inactive,
O=C1C[C@@H]2OCC=C3CN4CC[C@]56c7ccccc7N1[C@H]5[C@H]2[C@H]3C[C@H]46,inactive,

SMILES,outcome,AC50
C=CC(=O)[O][Sn]([CH2]CCC)([CH2]CCC)[CH2]CCC,,1.82 µM (active)
CCOc1ccc(N)cc1,inactive,
CCC[CH2][Sn]([CH2]CCC)([CH2]CCC)[CH2]CCC,,41 µM (active)
Nc1cccnc1,inactive,
Cc1cc(Cl)ccc1OCCCC(=O)O,inactive,
CCOP(=S)(OCC)Oc1ccc(Cl)cc1Cl,inactive,
N#CS,inactive,
O=[N+]([O-])c1ccc(Cl)c([N+](=O)[O-])c1,,44 µM (active) and 44.4 µM (active)
O=C(Cc1ccccc1)OCCc1ccccc1,inactive,
CC1(C)[C@H](/C=C2\CCSC2=O)[C@@H]1C(=O)OCc1coc(Cc2ccccc2)c1,inactive,
CN(C)c1ccc(N=O)cc1,,74.2 µM (active) and 79.4 µM (active)
Oc1ccc(Cc2ccc(O)cc2)cc1,inactive,
COC(=O)c1cc(Oc2ccc(Cl)cc2Cl)ccc1[N+](=O)[O-],inactive,
CCCCCCCCCCCCN(C)C,inactive,
CCC[CH2][Sn]([Cl])([Cl])[CH2]CCC,,2.75 µM (active) and 2.86 µM (active)
BrCc1ccc(Br)cc1,inactive,
CC(C=O)Cc1ccc2c(c1)OCO2 (stereo unspecified),inactive,
O=c1[nH]c2ccccc2n1C1CCN(CCCC(c2ccc(F)cc2)c2ccc(F)cc2)CC1,,75.5 µM (active) and 31.9 µM (active)
CCOP(=O)(OCC)OC(=CCl)c1ccc(Cl)cc1Cl,inactive,
O=C(Nc1ccc(Br)cc1)c1cc(Br)cc(Br)c1O,inactive,9.14 µM (active)
